Values without a mark were called inactive.
Tested on: Vero E6 infected with SARS-CoV-2
Assay: inhibition of SARS-CoV-2 cytopathic effect; higher = more antiviral protection, active = above 15
Conditions: 48 h

Compound	inhibition of SARS-CoV-2 cytopathic effect (1 nM)	inhibition of SARS-CoV-2 cytopathic effect (8.33 nM)	inhibition of SARS-CoV-2 cytopathic effect (100 nM)	inhibition of SARS-CoV-2 cytopathic effect (833.33 nM)	inhibition of SARS-CoV-2 cytopathic effect (10000 nM)
N#C[C@H](O[C@@H]1O[C@H](CO[C@@H]2O[C@H](CO)[C@@H](O)[C@H](O)[C@H]2O)[C@@H](O)[C@H](O)[C@H]1O)c1ccccc1 [amygdalin]	0.51%	-1.9%	0.79%	-1.12%	0.27%
Cc1cc(Nc2ccc(NC(=O)c3ccc(Nc4ccnc5ccccc45)cc3)cc2)nc(N)n1	-1.09%	0.62%	2.48%	3.69%	20.3% (active)
Cc1ccc(C)c([C@H](O)CNC(C)C)c1 [benzenemethanol,-2,5-dimethyl-[[(1-methylethyl)amino]methyl]]	-1.13%	2.02%	0.03%	0.15%	1.34%
Cc1cc2c(cc1C(F)(F)F)N(C(=O)Nc1ccc(Oc3cccnc3C)nc1)CC2	0.45%	0.15%	-0.25%	0.74%	-2.31%
Clc1cc(Cl)c(OCC#CI)cc1Cl [haloprogin]	-0.57%	-1.3%	-0.9%	4.17%	15.9% (active)
CC/C(=C(\c1ccc(O)cc1)c1ccc(OCCN(C)C)cc1)c1ccccc1 [afimoxifene]	-2.83%	1.16%	3.76%	-0.54%	40% (active)
[Cl][Ti][Cl].c1cc[cH-]c1.c1cc[cH-]c1 [titanocene-dichloride]	3.56%	-0.14%	1.81%	-1.85%	0.26%
CC(C)(C)C(=O)NCCCC(=O)O [pivagabine]	0.01%	-1.15%	-1.01%	0.86%	-0.03%
CC(C)(F)C[C@H](N[C@@H](c1ccc(-c2ccc(S(C)(=O)=O)cc2)cc1)C(F)(F)F)C(=O)NC1(C#N)CC1 [odanacatib]	-3.88%	-4.52%	-3.49%	-1.8%	0.04%
O=C(O)CNC(=O)c1c(O)c2ccccc2n(Cc2ccccc2)c1=O	-0.58%	-1.09%	0.41%	-0.62%	-1.13%
Cc1ccc([N+](=O)[O-])cc1S(=O)(=O)N(C)C	-1.97%	-4.63%	-0.38%	-0.5%	-0.2%
CN1[C@@H]2CC[C@H]1C[C@@H](OC(=O)N1Cc3ccccc3NC1=O)C2	-1.09%	-0.87%	1.69%	1.84%	-0.21%
c1cc(Nc2cc(C3CC3)n[nH]2)nc(Nc2ccc3[nH]cnc3c2)n1	-2.31%	-1.82%	-0.35%	-0.79%	5.62%
COC(=O)c1ccc2c(c1)nc(NC(=O)c1ccccc1)n2CCCc1ccccc1	-0.52%	-1.27%	-1.28%	-5.07%	-1.86%
CCCCC(CC)CNC(=N)NC(=N)NCCCCCCNC(=N)NC(=N)NCC(CC)CCCC (stereo not given) [alexidine]	-2.11%	4.36%	2.23%	-6.06%	-18.2%
C[C@]12CC[C@H](O)CC1=CC[C@@H]1[C@@H]2CC[C@]2(C)C(c3cccnc3)=CC[C@@H]12 [Abiraterone (CB-7598)]	2.77%	5.09%	3.28%	2.56%	1.88%
CCCCC/C=C\C=C\CCCCCCCCC(=O)O [trans-10,cis-12-conjugated-linoleic-acid]	-0.53%	-2.2%	-2.88%	-2.64%	7.84%
COc1cc2c(cc1OC)-c1cc3ccc(OC)c(OC)c3c[n+]1CC2 [palmatine-chloride]	-2.25%	0.72%	-0.15%	-2.8%	2.04%

— the supplement of paper PMC13380429
